Experimental findings from PubChem BioAssay are described below.

Assay [1] has as its system PRMT1 (protein arginine N-methyltransferase 1). The assay is described as follows: PRMT1 binders on small-molecule microarrays, primary screen, biochemical, small-molecule microarray, 635 nm fluorescence (AID 1088).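 Also: binding of Prmt1 protein to compounds spotted on small-molecule microarray slides.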 Particulars: small-molecule microarray binding, higher = more signal.
Assay [2] can be described thus: yeast growth modulation, basal conditions, primary screen, YJM789 clinical isolate, OD600, 24 h (AID 1089).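 Also: growth of clinical yeast isolate S. cerevisiae YJM 789 seeded 1000 cells per well; test concentration not given here.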 Particulars: S. cerevisiae YJM789 growth, higher = more signal, called active from +8 up or from −8 down.
Assay [3] can be described thus: fission yeast growth modulation, primary screen, strain 972, OD600, 24 h, no modulator (AID 1090).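 Also: basal condition with compound alone and no growth modifier present; test concentration not given here.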 Particulars: S. pombe 972 growth, higher = more signal, called active from +8 up or from −8 down.
Assay [4] can be described thus: S. cerevisiae growth modulation with rapamycin, primary screen, strain BY4716, OD600, 96 h (AID 1091). Also: test concentration not given here. The settings on record: higher = more signal, called active from +8 up or from −8 down.
Assay [5] concerns the target Torsin-1A-interacting protein 2 (Homo sapiens) (UniProt Q8NFQ8). Kind of assay: LULL1 binders on small-molecule microarray, primary screen, cell lysate, human LULL1 lysate, 635/667 nm fluorescence (AID 1092).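 Also: probe is lysate of COS7 cells overexpressing human LULL1; score merges per-feature 667 nm fluorescence with signal-to-noise.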 Particulars: hLULL1 lysate binding, 635 nm fluorescence, higher = more signal.
Assay [6] is described as follows: E. coli growth modulation, two-sided OD650, primary screen, E. coli filamentation project, strain DRC41, 24 h (AID 1093).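 Also: MC1000 strain lacking acrAB efflux and sulA so SOS filamentation is blocked; test concentration not given here.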 Particulars: OD650, 24 h, higher = more signal, called active from +8 up or from −8 down.
The nature of assay [7]: small-molecule microarray binders of probe aLefty2, primary screen, biochemical, biotinylated probe, 635/667 nm fluorescence (AID 1094).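 Also: score merges spot fluorescence near 667 nm with spot signal-to-noise ratio.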 Particulars: higher = more signal.
Assay [8] concerns Noggin (protein binding on small-molecule microarray). The assay is described as follows: Noggin binders on small-molecule microarray, primary screen, biochemical, 635/667 nm fluorescence (AID 1095).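 Also: score merges 667 nm feature fluorescence with signal to noise over triplicate slides.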 The settings on record: 635 nm fluorescence, higher = more signal.
Assay [9] has as its target Neurogenic locus notch homolog protein 3 (Homo sapiens) (UniProt Q9UM47). The assay is described as follows: NOTCH3 binders on small-molecule microarray, primary screen, biochemical, 635/667 nm fluorescence (AID 1096). The settings on record: NOTCH3 binding, 635 nm fluorescence, higher = more signal.
Assay [10] is described as follows: small-molecule microarray binders of probe aEGFR, primary screen, biochemical, biotinylated probe, 635/667 nm fluorescence (AID 1097).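 Also: probe is a biotinylated anti-EGFR antibody binding compounds printed on slides; score combines fluorescence near 667 nm and signal to noise of each spot.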 Particulars: higher = more signal.
Assay [11] relates to Plasmodium falciparum Sir2 (PF13_0152, Sir2A). The assay is described as follows: pfSir2 binders on small-molecule microarrays, primary screen, biochemical, small-molecule microarray, 635 nm fluorescence (AID 1098).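 Also: score merges spot fluorescence intensity with its signal-to-noise ratio.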 The settings on record: small-molecule microarray binding, fluorescence 635 nm; higher = more signal.
A short description of assay [12]: small-molecule microarray binders of probe aDKK1, primary screen, biochemical, biotinylated probe, 635/667 nm fluorescence (AID 1099).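 Also: score merges 667nm spot fluorescence with signal to noise across triplicate slides; reference of the scale not given here.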 Particulars: higher = more signal.
Assay [13] can be described thus: small-molecule microarray binders of probe aCHRDL2, primary screen, biochemical, biotinylated probe, 635/667 nm fluorescence (AID 1100). The settings on record: higher = more signal.
Assay [14] in a line: splicing luciferase reporter signal modulators, primary screen, spliceosome inhibition project, cell-based, HEK293, splice +/- reporter (AID 1101).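 Also: HEK293 cells carrying a splicing-competent luciferase reporter gene; test concentration not given here.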 Particulars: luminescence, 24 h, higher = more signal, called active from +8 up or from −8 down. Background: In a reporter assay the amount or activity of a reporter protein is the signal.
In assay [15] the target is Fibroblast growth factor 10 (Homo sapiens) (UniProt O15520). Kind of assay: FGF10 binders on small-molecule microarrays, primary screen, biochemical, small-molecule microarray, 635 nm fluorescence (AID 1102). The settings on record: FGF10 binding, fluorescence 635 nm, higher = more signal.
Fibroblast growth factor 10 (Homo sapiens), sequence (O15520 whole entry, looked up): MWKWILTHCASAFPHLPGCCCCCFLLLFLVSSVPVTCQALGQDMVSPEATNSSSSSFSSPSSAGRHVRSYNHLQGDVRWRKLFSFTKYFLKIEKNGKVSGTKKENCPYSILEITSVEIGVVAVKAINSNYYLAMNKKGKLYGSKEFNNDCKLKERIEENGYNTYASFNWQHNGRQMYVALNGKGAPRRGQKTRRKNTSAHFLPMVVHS
The subject of assay [16] is glycogen synthase kinase-3 (GSK3A per assay name; protocol says GSK3B). The assay is described as follows: GSK3 binders on small-molecule microarrays, primary screen, biochemical, small-molecule microarray, 635 nm fluorescence, GSK3A (AID 1103). Also: the record names both GSK3A and GSK3B. Particulars: small-molecule microarray binding, fluorescence 635 nm; higher = more signal.
The target in assay [17] is Epidermal growth factor receptor (Homo sapiens) (UniProt P00533). The assay is described as follows: EGFR binders on small-molecule microarrays, primary screen, biochemical, small-molecule microarray, 635 nm fluorescence (AID 1104).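 Also: score merges 667 nm emission intensity with spot signal to noise over triplicate slides.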 The settings on record: EGFR binding, higher = more signal.
Epidermal growth factor receptor (Homo sapiens), sequence (P00533 whole entry, looked up): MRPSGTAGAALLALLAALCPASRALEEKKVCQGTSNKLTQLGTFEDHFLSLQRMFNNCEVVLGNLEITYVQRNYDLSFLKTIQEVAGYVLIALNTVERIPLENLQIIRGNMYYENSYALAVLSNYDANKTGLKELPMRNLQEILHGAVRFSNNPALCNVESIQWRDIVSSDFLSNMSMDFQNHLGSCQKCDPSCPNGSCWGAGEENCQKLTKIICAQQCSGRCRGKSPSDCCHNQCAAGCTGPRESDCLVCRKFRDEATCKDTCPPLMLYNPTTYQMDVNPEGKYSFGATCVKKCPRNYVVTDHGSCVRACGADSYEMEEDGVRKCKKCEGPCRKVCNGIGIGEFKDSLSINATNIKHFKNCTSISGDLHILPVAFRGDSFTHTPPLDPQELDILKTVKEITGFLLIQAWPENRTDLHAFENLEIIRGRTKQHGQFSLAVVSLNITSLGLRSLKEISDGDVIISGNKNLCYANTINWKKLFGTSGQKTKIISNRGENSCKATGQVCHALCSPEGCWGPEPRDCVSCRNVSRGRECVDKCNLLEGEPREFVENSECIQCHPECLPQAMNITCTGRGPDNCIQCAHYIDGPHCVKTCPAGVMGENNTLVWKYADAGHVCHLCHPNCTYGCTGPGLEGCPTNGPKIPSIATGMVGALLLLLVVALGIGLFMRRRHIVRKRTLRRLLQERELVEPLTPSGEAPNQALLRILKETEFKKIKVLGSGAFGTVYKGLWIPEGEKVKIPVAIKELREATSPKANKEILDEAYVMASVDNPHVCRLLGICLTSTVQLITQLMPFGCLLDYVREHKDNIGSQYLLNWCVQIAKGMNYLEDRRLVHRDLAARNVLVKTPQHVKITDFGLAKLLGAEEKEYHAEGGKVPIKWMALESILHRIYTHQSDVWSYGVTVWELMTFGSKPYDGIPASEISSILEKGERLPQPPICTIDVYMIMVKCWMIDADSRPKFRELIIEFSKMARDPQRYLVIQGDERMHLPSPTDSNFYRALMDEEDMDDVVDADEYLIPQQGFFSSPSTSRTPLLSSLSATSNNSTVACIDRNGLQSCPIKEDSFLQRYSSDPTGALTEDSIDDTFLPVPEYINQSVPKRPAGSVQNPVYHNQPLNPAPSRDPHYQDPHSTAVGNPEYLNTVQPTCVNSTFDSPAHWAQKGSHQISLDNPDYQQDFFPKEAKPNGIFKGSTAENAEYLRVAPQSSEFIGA
The target of assay [18] is Follistatin-related protein 3 (Homo sapiens) (UniProt O95633). Kind of assay: FSTL3 binders on small-molecule microarrays, primary screen, biochemical, small-molecule microarray, 635 nm fluorescence (AID 1105).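 Also: score merges emission near 667 nm and signal to noise per printed spot across three slides.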 The settings on record: FSTL3 binding, higher = more signal.
Follistatin-related protein 3 (Homo sapiens), sequence (O95633 whole entry, looked up): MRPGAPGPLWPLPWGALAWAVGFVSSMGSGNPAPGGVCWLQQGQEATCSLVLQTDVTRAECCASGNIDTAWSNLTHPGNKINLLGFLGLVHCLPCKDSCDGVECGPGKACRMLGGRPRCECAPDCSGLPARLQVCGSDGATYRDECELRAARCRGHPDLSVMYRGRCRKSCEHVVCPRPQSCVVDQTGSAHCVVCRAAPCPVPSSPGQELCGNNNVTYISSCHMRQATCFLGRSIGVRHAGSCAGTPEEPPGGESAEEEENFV
Assay [19] deals with Dickkopf-related protein 1 (Homo sapiens) (UniProt O94907). The assay is described as follows: DKK1 binders on small-molecule microarrays, primary screen, biochemical, small-molecule microarray, 635 nm fluorescence scan (AID 1106).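 Also: score merges emission near 667 nm with signal to noise over three replicate slides.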 Particulars: DKK1 binding, higher = more signal.
Dickkopf-related protein 1 (Homo sapiens), sequence (O94907 whole entry, looked up): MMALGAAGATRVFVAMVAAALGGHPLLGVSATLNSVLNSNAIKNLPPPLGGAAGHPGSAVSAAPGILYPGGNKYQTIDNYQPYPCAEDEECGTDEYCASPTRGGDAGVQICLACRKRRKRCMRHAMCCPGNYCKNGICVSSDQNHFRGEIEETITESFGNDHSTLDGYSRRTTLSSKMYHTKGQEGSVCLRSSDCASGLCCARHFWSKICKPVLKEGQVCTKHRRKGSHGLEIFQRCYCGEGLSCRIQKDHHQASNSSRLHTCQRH
Assay [20] has as its system Inhibin beta A chain (activin A). Kind of assay: INHBA (activin A) binders on microarrays, primary screen, biochemical, small-molecule microarray, 635 nm fluorescence scan (AID 1107).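 Also: mouse activin A protein probed at 4.33 µg/mL on printed slides; score merges bound-protein fluorescence near 667 nm with spot signal-to-noise.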 Particulars: small-molecule microarray binding, higher = more signal.

Active and inactive are the calls of the source.

Torsin-1A-interacting protein 2 (Homo sapiens), sequence (Q8NFQ8 whole entry, looked up): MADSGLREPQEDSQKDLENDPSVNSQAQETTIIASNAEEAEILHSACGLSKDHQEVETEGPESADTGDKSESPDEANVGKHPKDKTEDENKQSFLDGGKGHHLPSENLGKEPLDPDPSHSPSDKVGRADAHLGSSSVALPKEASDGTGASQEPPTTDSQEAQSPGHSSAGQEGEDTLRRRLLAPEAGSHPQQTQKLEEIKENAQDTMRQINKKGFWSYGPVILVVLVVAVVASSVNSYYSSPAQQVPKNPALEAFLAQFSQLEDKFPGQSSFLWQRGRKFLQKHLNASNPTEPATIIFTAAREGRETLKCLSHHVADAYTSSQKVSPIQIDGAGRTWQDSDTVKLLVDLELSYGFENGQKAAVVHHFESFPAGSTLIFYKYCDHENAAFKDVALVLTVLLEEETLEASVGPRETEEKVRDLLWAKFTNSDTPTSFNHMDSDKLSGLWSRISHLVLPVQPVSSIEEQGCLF
Neurogenic locus notch homolog protein 3 (Homo sapiens), sequence (Q9UM47 whole entry, looked up): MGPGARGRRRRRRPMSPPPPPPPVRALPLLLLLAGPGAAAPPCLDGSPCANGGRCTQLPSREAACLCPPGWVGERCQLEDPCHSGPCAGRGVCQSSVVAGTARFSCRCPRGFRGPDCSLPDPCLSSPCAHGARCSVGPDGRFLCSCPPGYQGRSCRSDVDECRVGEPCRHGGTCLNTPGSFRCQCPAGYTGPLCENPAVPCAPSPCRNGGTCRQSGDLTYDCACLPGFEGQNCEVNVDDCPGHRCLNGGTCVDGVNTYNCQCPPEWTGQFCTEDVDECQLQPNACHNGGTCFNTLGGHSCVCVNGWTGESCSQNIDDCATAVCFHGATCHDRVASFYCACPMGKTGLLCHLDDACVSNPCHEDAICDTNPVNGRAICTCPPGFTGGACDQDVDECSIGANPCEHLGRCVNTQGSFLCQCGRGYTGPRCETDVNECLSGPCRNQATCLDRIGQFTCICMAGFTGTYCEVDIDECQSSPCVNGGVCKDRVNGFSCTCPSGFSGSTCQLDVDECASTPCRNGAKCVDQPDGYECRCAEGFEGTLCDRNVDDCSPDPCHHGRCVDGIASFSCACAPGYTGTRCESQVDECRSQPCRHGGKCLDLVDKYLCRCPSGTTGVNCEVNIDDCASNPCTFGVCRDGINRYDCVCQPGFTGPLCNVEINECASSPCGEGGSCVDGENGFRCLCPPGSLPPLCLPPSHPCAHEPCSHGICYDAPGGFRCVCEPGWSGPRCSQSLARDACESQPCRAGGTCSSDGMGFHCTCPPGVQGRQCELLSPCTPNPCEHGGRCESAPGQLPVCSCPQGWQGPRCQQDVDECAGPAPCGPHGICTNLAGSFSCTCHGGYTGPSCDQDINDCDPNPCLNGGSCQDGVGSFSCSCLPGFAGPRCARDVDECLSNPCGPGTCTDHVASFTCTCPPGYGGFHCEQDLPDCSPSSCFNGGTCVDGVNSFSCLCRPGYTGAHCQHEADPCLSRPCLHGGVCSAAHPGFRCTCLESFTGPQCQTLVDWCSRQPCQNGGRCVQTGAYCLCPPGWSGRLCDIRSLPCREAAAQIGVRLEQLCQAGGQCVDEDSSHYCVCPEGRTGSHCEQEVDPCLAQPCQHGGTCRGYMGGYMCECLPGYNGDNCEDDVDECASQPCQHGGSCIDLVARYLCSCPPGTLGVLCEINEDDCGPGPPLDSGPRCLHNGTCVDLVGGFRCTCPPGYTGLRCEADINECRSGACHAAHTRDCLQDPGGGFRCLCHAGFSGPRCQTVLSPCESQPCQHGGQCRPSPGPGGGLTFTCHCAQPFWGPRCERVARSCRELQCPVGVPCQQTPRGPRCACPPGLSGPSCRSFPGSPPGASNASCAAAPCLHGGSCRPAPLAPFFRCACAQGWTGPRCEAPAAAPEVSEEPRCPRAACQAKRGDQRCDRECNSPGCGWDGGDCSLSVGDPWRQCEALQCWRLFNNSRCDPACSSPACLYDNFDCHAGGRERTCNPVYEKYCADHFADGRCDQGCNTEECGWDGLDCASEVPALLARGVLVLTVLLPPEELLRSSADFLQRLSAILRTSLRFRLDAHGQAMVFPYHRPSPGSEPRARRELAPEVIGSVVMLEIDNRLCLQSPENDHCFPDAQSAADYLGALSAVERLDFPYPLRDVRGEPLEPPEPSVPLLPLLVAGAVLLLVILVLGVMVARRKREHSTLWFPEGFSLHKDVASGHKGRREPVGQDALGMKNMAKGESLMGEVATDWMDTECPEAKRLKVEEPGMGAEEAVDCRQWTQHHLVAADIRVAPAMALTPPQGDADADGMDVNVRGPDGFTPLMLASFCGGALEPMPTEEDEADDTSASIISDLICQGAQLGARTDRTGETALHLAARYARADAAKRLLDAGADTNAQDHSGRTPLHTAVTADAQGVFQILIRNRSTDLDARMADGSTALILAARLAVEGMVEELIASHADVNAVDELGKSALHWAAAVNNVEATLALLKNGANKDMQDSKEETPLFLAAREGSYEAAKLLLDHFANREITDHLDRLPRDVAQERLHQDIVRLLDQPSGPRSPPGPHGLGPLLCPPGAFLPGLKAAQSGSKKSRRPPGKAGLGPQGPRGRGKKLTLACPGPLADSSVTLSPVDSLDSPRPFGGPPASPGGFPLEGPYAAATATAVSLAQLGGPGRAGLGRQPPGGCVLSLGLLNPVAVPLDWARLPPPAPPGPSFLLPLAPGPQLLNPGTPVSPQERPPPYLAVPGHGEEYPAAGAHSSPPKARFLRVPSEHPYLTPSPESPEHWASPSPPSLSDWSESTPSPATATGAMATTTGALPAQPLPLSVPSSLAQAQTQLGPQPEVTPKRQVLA

Regarding `COC(=O)[C@H](Cc1ccccc1)N1CC(/C=C/C2CC2)=C[C@H]1[C@H](O)Cc1ccccc1`, the composite z-score in [1] was 1.54; in assay [5], 1.18; in assay [7], -0.161; in assay [8], 0.961; in [9], 0.899; in assay [10] it was -0.0343. Also, the composite z-score is 0.728 in assay [11]; -0.0559 in [12]; -0.165 in assay [13]; 0.697 in [15]; 0.368 in assay [16]; 0.237 in assay [17]. Besides, the composite z-score turned out to be 0.702 in assay [18], 0.734 in assay [19] and 0.597 in [20]. In addition, the z-score is -0.457 (inactive) in [2]; -3.67 (inactive) in [3]; -0.677 (inactive) in [4]; -0.25 (inactive) in [6]; 20.9 (active) in [14].
Regarding `C=CCN1Cc2ccccc2[C@H]2OC(c3ccc(OCCCO)cc3)=N[C@@]2(CC=C)C1=O`, the composite z-score in assay [1] came to 1.53; in assay [5] it was 3.21; in assay [7] it was 0.185; in assay [8], 1.55; in assay [9], 0.979; in assay [10], 0.168. Further, the composite z-score in [11] turned out to be 0.911; in [12], 0.406; in [13], 1.09; in [15], 1.4; in assay [16], 1.28; in assay [17], 0.901. Besides, the composite z-score in assay [18] is 1.42; in [19], 1.67; in assay [20], 1.39. The z-score is -3.05 (inactive) in assay [2]; -7.01 (inactive) in assay [3]; -0.397 (inactive) in assay [4]; 0.763 (inactive) in [6]; -0.308 (inactive) in [14].
In the case of `Cc1ccc(S[C@]2(C(=O)O)CC(=O)N(C3Cc4ccccc4C3)[C@@H]2c2ccc(CO)cc2)cc1`, the composite z-score in assay [1] was 1.04; in assay [5], 2.98; in [7], 0.126; in assay [8], -0.98; in [9] it was -0.472; in assay [10], -0.185. For the same molecule, the composite z-score in [11] was 1.02; in [12], 0.526; in [13], 1.08; in assay [15], 0.0926; in [16], -0.775; in assay [17] it was -0.846. In addition, the composite z-score in assay [18] was -0.946; in [19] it was -1.69; in [20], 1.19. For the same molecule, the z-score is 0.137 (inactive) in assay [2]; -1.36 (inactive) in assay [3]; 0.448 (inactive) in [4]; 0.618 (inactive) in assay [6]; 0.2 (inactive) in [14].
Take `OCC1CC(c2ccccc2)=NO1` (stereo not given): the composite z-score is -1.11 in [1]; -1.3 in [5]; -0.119 in [7]; 0.397 in assay [8]; -0.473 in assay [9]; -0.068 in assay [10]. In addition, the composite z-score in assay [11] was 0.0686; in assay [12], -0.217; in assay [13] it was -0.354; in assay [15] it was 0.0912; in [16], 0.0016; in [17] it was 0.37. The figures for the composite z-score in assay [18], in [19] and in assay [20] were -0.0588, 0.473 and 0.685, respectively. For the same molecule, the z-score is -0.248 (inactive) in assay [2]; -0.0256 (inactive) in assay [3]; 0.368 (inactive) in assay [4]; 0.677 (inactive) in [6]; -0.0813 (inactive) in [14].
Take `Cc1ccc(S[C@]2(C(=O)NCC(F)(F)F)CC(=O)N(C3CCCCC3)[C@@H]2c2ccc(CO)cc2I)cc1`: the composite z-score in assay [1] turned out to be 1.54; in assay [5], 2.82; in assay [7], 0.171; in assay [8] it was 0.456; in assay [9], 1.14; in assay [10], 0.0516. Also, the composite z-score in assay [11] came out at 0.894; in [12] it was 0.119; in [13] it was 0.408; in [15] it was 0.919; in assay [16], 1.24; in [17] it was 0.395. In addition, the figures for the composite z-score in assay [18], in assay [19] and in assay [20] were 0.914, 0.133 and 0.469, respectively. In addition, the z-score in assay [2] was -0.332 (inactive); in assay [3] it was -0.692 (inactive); in assay [4] it was 1.23 (inactive); in [6] it was 0.312 (inactive); in assay [14], -0.635 (inactive).
